Results on two molecules are retold here after PubChem BioAssay AID1159580 (chemical genetic matrix, 2015).

This test in a line: chemical genetic growth profiling, strain panel (AID 1159580).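 Note: tested at 20 µM; growth read once vehicle control cultures reached saturation at 30 °C; 1 = growth at the plate median or of vehicle wells; lower values mean less growth of the strain.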 The settings on record: S. cerevisiae deletion strains, growth OD.
[1] abbreviates: locus YAL040C, strain CLN3, stronger effect = lower value.
Where [2] appears, read: locus YDR363W, strain ESC2, stronger effect = lower value.
Setting [3] is: locus YER002W, strain NOP16, stronger effect = lower value.
Setting [4] is: locus YMR263W, strain SAP30, stronger effect = lower value.
Setting [5] is: locus YNL153C, strain GIM3, stronger effect = lower value.
Setting [6] is: locus YNL175C, strain NOP13, stronger effect = lower value.
The mark [7] stands for this setting: locus YNL197C, strain WHI3, stronger effect = lower value.
The mark [8] stands for this setting: locus YNL224C, strain SQS1, stronger effect = lower value.
Where [9] appears, read: locus YOR083W, strain WHI5 (second series), stronger effect = lower value.
The mark [10] stands for this setting: locus YPL241C, strain CIN2, stronger effect = lower value.

The structures appear in SMILES notation. Among all 5,500 compounds or so, about 2,000 (36%) were called active. Roughly 18% stayed inconclusive and do not appear here. The list shows a part of the results. Unmarked numbers belong to inactive results. Cut-off read from the data, not from the text of the source: active = normalized growth mostly below about 0.91 (no sharp cut-off); inconclusive = no clear call, values can overlap the other calls; inactive = mostly above about 0.92.

Consider `CC(C)C[C@H]1C(=O)N2CCC[C@H]2[C@]2(O)O[C@](NC(=O)[C@@H]3C=C4c5cccc6[nH]c(Br)c(c56)C[C@H]4N(C)C3)(C(C)C)C(=O)N12`, for which the normalized growth is 0.741 (active) under setting [1]; 0.996 (locus YDR150W, strain NUM1, stronger effect = lower value); 1.02 under setting [2]; 1.03 under setting [3]; 1.01 under setting [4]; 1.03 (locus YNL128W, strain TEP1, stronger effect = lower value). The normalized growth runs as follows: under setting [5], 0.974; under setting [6], 1.04; under setting [7], 1.01; under setting [8], 1.01; under setting [9], 1.03; under setting [10], 0.989.

With `CC(C)[C@@]1(NC(=O)[C@@H]2C=C3c4cccc5[nH]cc(c45)C[C@H]3N(C)C2)O[C@@]2(O)[C@@H]3CCCN3C(=O)[C@H](Cc3ccccc3)N2C1=O`, the normalized growth runs as follows: under setting [1], 0.989; (locus YCL061C, strain MRC1 (second series), stronger effect = lower value) 0.996; under setting [2], 0.993; under setting [3], 0.998; under setting [4], 0.999; (locus YMR307W, strain GAS1, stronger effect = lower value) 0.982. Further, the normalized growth under setting [5] is 0.99; the normalized growth under setting [6] was 1.01; the normalized growth under setting [7] was 1; the normalized growth under setting [8] was 0.972; the normalized growth under setting [9] was 1.04; the normalized growth (locus YPL055C, strain LGE1, stronger effect = lower value) was 0.99. For the same molecule, the normalized growth under setting [10] is 0.998.
